Measurements as given in PubChem BioAssay (NCATS).
Records with an inconclusive call do not appear. A number with no mark means an inactive call. Activity calls are given as the source filed them. Calls come from the whole dose curve; as a rule, active = well fitted cell-killing curve with a large enough effect; inconclusive = small, poorly fitted or top-dose-only effect, or effect the other way; inactive = no such curve, though single readings can be large or run the other way.

Experiment: qHTS of pediatric cancer cell lines to identify multiple opportunities for drug repurposing: Confirmatory screen for RD cells (AID 1347124);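 note: cells exposed to compound for 48 h before viability readout; nearly all actives have a fitted effect of over 65% in size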
Settings: RD rhabdomyosarcoma cell viability; series mostly up to 45.9 µM; activity change, negative = cytotoxic: at the top concentration
Source text: Drug repurposing or repositioning has been offered as a strategy for drug development in oncology programs. This approach has special potential for childhood cancers and other rare or orphan diseases, where the expected return on new drug development has been a disincentive to pharmaceuticals.
In this project we exploit the poly-pharmacology of drugs to discover new indications via phenotypic screening of a panel of 19 well-characterized cell lines derived from solid tumors seen in children and adolescents. The goal is to identify approved drugs with previously unrecognized anticancer properties that has the potential to reveal new mechanisms and biological processes involved in carcinogenesis or drug resistance. We employed a titration-based paradigm (quantitative high-throughput screening or qHTS), where all compounds were tested at multiple concentrations for their effect on cell viability. Concentration-response curves (CRCs) were derived directly from the primary screen, and both potency and efficacy values were used to identify compounds with robust bioactivity profiles. We screened the NIH Chemical Genomics Center (NCGC) Pharmaceutical Collection (NPC) and Mechanism Interrogation Plate (MIPE) small molecule collections of approved and investigational compounds against these cell lines; and measured metabolically active cells after 48 hours of compound treatment as a proxy for cell viability.
Assay Submitter: Nathalia J. Martinez, National Center for Advancing Translational Sciences, National Institutes of Health, Rockville, MD, USA; email: natalia.martinez@nih.gov
[1] Shen, M et al. Quantitative high-throughput phenotypic screening of pediatric cancer cell lines identifies multiple opportunities for drug repurposing. Oncotarget 2017 Dec 19;9(4):4758-4772. PMID 29435139.
The cells were obtained from University of North Carolina (UNC), Pediatric Preclinical Testing Program (PPT), and Coriell Institute (CI).
qHTS cell viability assay:
Cells were assayed in growth media at a density of 500-1,000 cells/well. Five microliters of cells were dispensed into 1,536-well, white, solid-bottom, TC-treated plates (Greiner Bio One) using a multidrop dispenser and incubated at 37 degrees C, 5% CO2, under a humidified atmosphere for 5 hours. Twenty-three nanoliters of compounds and controls (neutral control DMSO or positive control bortezomib at final concentration of 2.3 µM) were subsequently transferred by Kalypsys pintool. For primary screens, the MIPE collection was tested at 11-point dilutions (final concentrations range from 0.78 nM to 46 µM) and the NPC collection at 8-point dilutions (final concentrations range from 0.59 nM to 46 µM). Compounds tested in follow-up screens were assayed at 11-point dilutions. Cells were incubated for 48 hours, followed by addition of 3 µL of CellTiter-Glo (Promega). After a 15 min incubation at room temperature, samples were analyzed for luminescence intensity using a ViewLux High-throughput CCD imager equipped with clear filters.
% is set by controls: 0 for no effect and ±100 for the full control effect; potency is the fitted concentration of half-maximal effect.

| SMILES | activity change, negative = cytotoxic | Potency |
| --- | --- | --- |
| O=C1NC(=O)C(=Cc2ccc3c(c2)OC(F)(F)O3)S1 | -1.95% | – |
| CC1(C)S[C@H]2[C@H](NC(=O)[C@@H](N)c3ccc(O)cc3)C(=O)N2[C@@H]1C(=O)O | 4.64% | – |
| CC(C)n1nc(-c2ccc3oc(N)nc3c2)c2c(N)ncnc21 | – | 208 nM (active) |
| O=C(O)c1ccc(-c2c[nH]c3ncc(-c4ccccc4)cc23)cc1C1CCCC1 | -1.73% | – |
| Nc1ncnc2c1ncn2[C@@H]1O[C@@H](CO)[C@H](O)[C@H]1O | 11.3% [at 29.5 µM] | – |
| O=C(O)c1ccc(-c2cc3cccnc3c(-c3ccc4nonc4c3)n2)cc1 | – | 7370 nM (active) |
| O=c1[nH]cnc2c1ncn2[C@H]1CC[C@@H](CO)O1 | -30.6% | – |
| NC1=N[C@@]2(c3cc(NC(=O)c4ccc(F)cn4)ccc3F)COC[C@@H]2CS1 | 8.07% | – |
| Oc1ccc(C2CCN(c3ccnc4ccccc34)CC2)cc1O | – | 928 nM (active) |
| O=C(Nc1cccc(Br)c1)c1cccc(S(=O)(=O)N2CCCCCC2)c1 | 6.84% | – |
| CC(=O)Nc1ccc([C@H](C)C(=O)Nc2ncc(C(C)C)s2)cc1 | – | 7370 nM (active) |
| O=C1c2ccccc2-[n+]2ccc3c([nH]c4ccccc43)c21 | – | 1650 nM (active) |
| COc1ncc(-c2ccc3nccc(-c4ccnnc4)c3c2)cc1NS(=O)(=O)c1ccc(F)cc1F | -92.6% | – |
| CC(C)(C(=O)NCC(F)(F)C(F)(F)F)C(=O)N[C@@H]1C(=O)Nc2ccccc2-c2ccccc21 | 8.34% | – |
| CCCCCCCCCCCC1=C(O)C(=O)C=C(O)C1=O | 2.72% | – |
| CN(C)C1CCN(C(=O)c2ccc(NC(=O)Nc3nc(N4CCOCC4)nc(N4CCOCC4)n3)cc2)CC1 | – | 293 nM (active) |
| COc1cc2nc(-c3ccc(N4CCN(C)CC4)cc3)nc(NCCN3CCOCC3)c2cc1OC | – | 208 nM (active) |
| CO[C@H]1C=CC=C(C)C(=O)NC2=CC(=O)C(NCCN(C)C)=C(C[C@@H](C)C[C@H](OC)[C@@H](O)[C@@H](C)C=C(C)[C@@H]1OC(N)=O)C2=O | 21.7% | – |
| COc1cccc(-c2cc(=O)c3ccccc3o2)c1N | – | 465 nM (active) |
| COc1cc2ncnc(Nc3ccc(F)c(Cl)c3)c2cc1OCCCN1CCOCC1 | – | 1510 nM (active) |

| SMILES | activity change, negative = cytotoxic | Potency |
| --- | --- | --- |
| CN[C@@H](C)C(=O)N[C@H]1CN(C(=O)CC(C)C)CC[C@H]2CC[C@@H](C(=O)NC(c3ccccc3)c3ccccc3)N2C1=O | 7.79% | – |
| O=C(O)CCC1CCC(c2cc(F)ccc2F)(S(=O)(=O)c2ccc(Cl)cc2)CC1 (stereo not given) | -1.53% | – |
| OC[C@H]1O[C@@H](n2cnc3c2NC=NC[C@@H]3O)C[C@H]1O | 12.3% | – |
| CC[C@@H]1C=C(C)C[C@H](C)C[C@H](OC)[C@H]2O[C@@](O)(C(=O)C(=O)N3CCCC[C@@H]3C(=O)O[C@H](C(C)=C[C@@H]3CC[C@H](Cl)[C@H](OC)C3)[C@H](C)[C@@H](O)CC1=O)[C@H](C)C[C@H]2OC | -12.4% | – |
| CC1(C)CCC2=C(O1)c1ccccc1C(=O)C2=O | – | 465 nM (active) |
| O=C1C(Cl)=C(NCCN2CCOCC2)C(=O)c2ncccc21 | – | 1170 nM (active) |
| N[C@@]1(C(=O)O)CS(=O)(=O)[C@H]2[C@H](C(=O)O)[C@H]21 | 8.44% | – |
| CC=C(C)C(=O)O[C@H]1C(C)=C[C@]23C(=O)[C@@H](C=C(CO)[C@@H](O)[C@]12O)[C@H]1[C@@H](C[C@H]3C)C1(C)C | 11.4% | – |
| COc1ccc2c(Oc3ccc(NC(=O)c4c(C)n(CC(C)(C)O)n(-c5ccccc5)c4=O)cc3F)ccnc2c1 | 3.13% | – |
| CC[C@]1(O)C[C@@H]2CN(CCc3c([nH]c4ccccc34)[C@@](C(=O)OC)(c3cc4c(cc3OC)N(C)[C@H]3[C@@](O)(C(=O)OC)[C@H](OC(C)=O)[C@]5(CC)C=CCN6CC[C@]43[C@@H]65)C2)C1 | – | 1170 nM (active) |
| Cc1nnc(C(C)C)n1C1C[C@H]2CC[C@@H](C1)N2CC[C@H](NC(=O)C1CCC(F)(F)CC1)c1ccccc1 (stereo not given in full) | – | 7370 nM (active) |
| COc1ccc(-c2nc(N3CCOCC3)c3sc(CN(C)c4ncc(C(=O)NO)cn4)cc3n2)cn1 | – | 2330 nM (active) |
| O=c1cc(-c2ccc(O)cc2)oc2cc(O)cc(O)c12 | 4.54% | – |
| COc1cc(N2CCC(N3CCN(C)CC3)CC2)ccc1Nc1ncc(Cl)c(Nc2ccccc2S(=O)(=O)C(C)C)n1 | – | 1040 nM (active) |
| CCc1ccc(OCc2ccccc2C(=O)Nc2ccc3nc(C)cc(N)c3c2)cc1 | – | 8270 nM (active) |
| CC(=O)O[C@]1(C(C)=O)CC[C@@H]2[C@@H]3C[C@H](C)C4=CC(=O)CC[C@]4(C)[C@H]3CC[C@@]21C | 7.15% | – |
| CC[C@]1(O)C[C@@H]2CN(CCc3c([nH]c4ccccc34)[C@@](C(=O)OC)(c3cc4c(cc3OC)N(C=O)[C@@H]3C45CCN4CC=C[C@](CC)([C@H]45)[C@@H](OC(C)=O)[C@]3(O)C(=O)OC)C2)C1 (stereo not given in full) | 21.1% | – |
| CO[C@H]1C[C@@H]2CC[C@@H](C)[C@@](O)(O2)C(=O)C(=O)N2CCCC[C@@H]2C(=O)O[C@H]([C@H](C)C[C@@H]2CC[C@H](OCCO)[C@H](OC)C2)CC(=O)[C@H](C)C=C(C)[C@@H](O)[C@@H](OC)C(=O)[C@H](C)C[C@H](C)C=CC=CC=C1C | 6.98% | – |
| CC1(C)O[C@H]2C[C@@H]3[C@H]4CCC5=CC(=O)C=C[C@]5(C)[C@@]4(F)[C@@H](O)C[C@]3(C)[C@]2(C(=O)CO)O1 | 10% | – |
| CC(=NNC(=S)N1CCC1)c1ccccn1 | 22.3% | – |
